Screen size: about 310,000 compounds; about 14,000 (4.5%) showed an effect of 50% or more. The effect is printed as a negative number. What follows is part of a selection rich in strong results, with near analogues and random picks from the rest.
target: human ether-à-go-go-related gene (hERG) potassium channel (human, UniProt Q12809); experiment: primary screen, population patch clamp on CHO cells stably expressing hERG; higher = less effect of the substance
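Note: peak tail current of the secondary pulse compared with the same well before compound.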

Chain of human ether-à-go-go-related gene (hERG) potassium channel (Q12809 whole entry, looked up): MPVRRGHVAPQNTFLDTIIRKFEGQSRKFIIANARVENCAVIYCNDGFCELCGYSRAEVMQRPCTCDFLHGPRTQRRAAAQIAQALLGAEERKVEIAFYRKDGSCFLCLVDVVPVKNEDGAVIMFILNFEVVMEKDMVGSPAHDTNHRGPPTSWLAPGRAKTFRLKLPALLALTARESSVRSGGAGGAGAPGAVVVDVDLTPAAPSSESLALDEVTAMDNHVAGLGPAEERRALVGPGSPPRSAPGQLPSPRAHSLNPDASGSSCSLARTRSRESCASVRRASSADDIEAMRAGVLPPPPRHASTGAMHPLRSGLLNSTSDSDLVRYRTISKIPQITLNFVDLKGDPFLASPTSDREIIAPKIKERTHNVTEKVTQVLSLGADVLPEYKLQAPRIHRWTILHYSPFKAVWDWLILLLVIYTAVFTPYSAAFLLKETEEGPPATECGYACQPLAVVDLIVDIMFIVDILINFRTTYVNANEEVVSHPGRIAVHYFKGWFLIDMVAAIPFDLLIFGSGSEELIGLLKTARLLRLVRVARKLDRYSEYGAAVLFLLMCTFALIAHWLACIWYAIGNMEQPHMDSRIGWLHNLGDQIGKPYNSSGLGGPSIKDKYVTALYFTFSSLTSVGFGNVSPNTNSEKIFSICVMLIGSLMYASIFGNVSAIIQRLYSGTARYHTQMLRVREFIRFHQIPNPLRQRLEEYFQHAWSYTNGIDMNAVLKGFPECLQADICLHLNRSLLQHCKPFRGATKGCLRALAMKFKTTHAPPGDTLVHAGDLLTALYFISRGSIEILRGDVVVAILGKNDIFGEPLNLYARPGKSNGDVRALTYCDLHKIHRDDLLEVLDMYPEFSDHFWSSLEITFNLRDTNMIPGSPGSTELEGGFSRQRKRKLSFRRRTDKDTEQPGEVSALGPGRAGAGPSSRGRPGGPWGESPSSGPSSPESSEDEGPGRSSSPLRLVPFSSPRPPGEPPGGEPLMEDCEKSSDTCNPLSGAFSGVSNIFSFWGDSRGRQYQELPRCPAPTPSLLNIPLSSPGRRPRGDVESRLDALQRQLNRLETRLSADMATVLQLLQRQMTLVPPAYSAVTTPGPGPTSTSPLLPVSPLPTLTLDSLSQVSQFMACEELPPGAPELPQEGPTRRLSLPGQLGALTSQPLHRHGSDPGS

Row | Structure (SMILES) | hERG current change (%, negative = inhibition) at 10uM
1 | O=C(N/N=C/c1cc([N+](=O)[O-])ccc1O)C1C2CCCCC21 (stereo not drawn) | 3.28%
2 | Cc1cc(Cl)ccc1OCC(O)CNCCc1ccc(S(N)(=O)=O)cc1 (stereo not drawn) | -67.6%
3 | O=C(CCCCCn1c(=O)[nH]c2ccccc2c1=O)N1CCN(Cc2ccc3c(c2)OCO3)CC1 | -71.7%
4 | NC(=O)NC(CC(=O)N1CCc2ccccc2C1)c1ccc(Cl)cc1 (stereo not drawn) | 2.09%
5 | COc1ccc(NC2CCCN(C(=O)c3cccc(C)n3)C2)cc1OC (stereo not drawn) | 18.5%
6 | CC(C)CN(C(=O)COc1ccc(Br)cc1C=O)C1CCS(=O)(=O)C1 (stereo not drawn) | -25.4%
7 | Cc1cccc(OC(C)C(=O)N2CCCN(C)CC2)c1C (stereo not drawn) | 1.75%
8 | Cc1cc(C(=O)N/N=C\c2ccc(COc3ccc([N+](=O)[O-])cc3)o2)ccc1[N+](=O)[O-] | -7.77%
9 | Fc1cccc(Cl)c1Cn1nnc2c(-n3ccnc3)ncnc21 | 0.152%
10 | CCOc1ccc(CN2CCN(S(=O)(=O)c3ccc(NC(C)=O)cc3)CC2)cc1OC.O=C(O)C(=O)O | -35.4%
11 | CCN(c1ccccc1)S(=O)(=O)c1ccc(Cl)c(NC(=O)COC(=O)c2ccc(O)cc2)c1 | 6.44%
12 | O=C(O)C1=C[C@@H](C2CC2)C[C@@H](OCc2ccc(CO)cc2)O1 | 21.4%
13 | Cl.N=c1sccn1CC(=O)Nc1ccc(Cl)cc1[N+](=O)[O-] | -21%
14 | O=C(Nc1ccccc1C(=O)Nc1ccccn1)c1cccc([N+](=O)[O-])c1 | -58.2%
15 | COc1ccccc1C(=O)NCCC(=O)OCC(=O)Nc1ccc(S(N)(=O)=O)cc1 | -2.51%
16 | CCn1c(COc2ccc(C(C)C)cc2)nnc1SCC(=O)Nc1nccs1 | -7.75%
17 | COc1ccccc1-c1c(C)nn2c(N3CCN(c4ccccc4OC)CC3)cc(C)nc12 | 3.75%
18 | CC(NC(=O)NC1CCCCC1)C(c1cccs1)N1CCN(c2ccccc2)CC1 (stereo not drawn) | -48.6%
19 | Cc1c(C)n(C)c2ccc([N+](=O)[O-])cc12 | -4.04%
20 | O=C(CCc1nc2sc3c(c2c(=O)[nH]1)CCCC3)Nc1ccccc1Cl | 7.93%
21 | Cc1ccc(N(Cc2ccccc2)C(=O)c2cc(S(=O)(=O)N3CCOCC3)ccc2F)cc1 | -10.2%

Row | Structure (SMILES) | hERG current change (%, negative = inhibition) at 10uM
22 | Cc1ccc(C2=NN(C(=O)CCC(=O)O)C(c3ccc4c(c3)OCO4)C2)cc1 (stereo not drawn) | -2.17%
23 | O=c1cc(-c2ccc(O)c(-c3c(O)cc(O)c4c(=O)cc(-c5ccc(O)cc5)oc34)c2)oc2cc(O)cc(O)c12 | -7.09%
24 | C=CCNC(=O)c1cc(-c2ccccc2O)on1 | 8.16%
25 | O=C(O)COc1ccccc1/C=N/NC(=O)c1ccc2c(c1)OCCO2 | -2.93%
26 | O=C(CN1CCN(C(=O)c2ccco2)CC1)Nc1ccc(F)cc1F | -49.6%
27 | O=C(NCC(=O)N1CCN(c2ncc(C(F)(F)F)cc2Cl)CC1)c1ccc(Br)o1 | -50.6%
28 | O=C(Nc1ccc(N2CCN(C(=O)c3ccccc3)CC2)c(Cl)c1)c1cccnc1 | -31.2%
29 | CCn1c(SCC(=O)Nc2cc(C)c(Cl)cc2OC)nnc1-c1ccco1 | -4.93%
30 | CC1(C)CC(=O)C(C=NCC2CCN(C(=O)Nc3ccc(Cl)c(Cl)c3)CC2)=C(O)C1 | -23.8%
31 | Cn1c(=O)n(C)c2cc(S(=O)(=O)Nc3ccc(F)cc3)ccc21 | 20.9%
32 | O=C(Nc1ccc2c(c1)OCCO2)c1ccc(S(=O)(=O)N2CCCCC2)cc1 | 4.38%
33 | O=C(NCc1ccc(Cl)cc1)C(=O)NCC1OCCN1C(=O)c1cccs1 (stereo not drawn) | -7.77%
34 | Cc1ccc(S(=O)(=O)N2CCC(C(=O)NCCCN3CCCC3=O)CC2)cc1C | 7.98%
35 | Cc1occc1-c1nc(-c2ccncc2)no1 | -10.4%
36 | CC(=O)c1ccc(NC(=O)CNCC(c2ccccc2)N(C)C)cc1.O=C(O)C(=O)O (stereo not drawn) | 2.26%
37 | COc1ccc2oc(C(=O)N3CCc4ccccc43)c(C)c2c1 | 15.1%
38 | CCCCOC(=O)C1=C(C)Nc2ncnn2C1c1ccc(OC)c(OC)c1OC (stereo not drawn) | -18.3%
39 | CC(=O)N1CCCC(N2CCN(c3cccc(C(F)(F)F)c3)CC2)C1 (stereo not drawn) | -3.73%
40 | CCN1CCN(S(=O)(=O)c2ccc(Cl)c(C(=O)Nc3ccccc3N3CCCCC3)c2)CC1 | 12.8%
41 | O=[N+]([O-])CC(=Nc1ccc(Cl)cc1)N/N=C\c1oc(O)c2ccccc12 | 5.58%
42 | COc1nc(NCCN2CCOCC2)nc(Nc2ccc([N+](=O)[O-])cc2)n1 | -50.7%

Row | Structure (SMILES) | hERG current change (%, negative = inhibition) at 10uM
43 | Cc1ccc(CNC(=O)CNC(=S)N(Cc2ccccc2)Cc2cccnc2)cc1 | -19.8%
44 | CCOc1ccc(OCC(O)CNC2CCN(Cc3ccccc3)CC2)cc1.O=C(O)C(=O)O (stereo not drawn) | -62.8%
45 | C=CCn1c(COc2ccc(Cl)cc2)nnc1SCC(=O)NCC(=O)OCC | -31.4%
46 | C[C@@H]1CC=C[C@H]2[C@H]1C(=O)N(Cc1ccccc1)[C@H]2c1ccc(/C=C/c2ccccc2)cc1F | 4.34%
47 | CC(=O)N1CCN(Cc2nc3cc(NC(=O)COc4ccccc4)ccc3n2C)CC1.Cl | 0.239%
48 | O=C(CCNC(=O)c1ccc([N+](=O)[O-])cc1)Nc1ccc(Cl)c(S(=O)(=O)N2CCOCC2)c1 | -66.2%
49 | Cc1ccccc1CN(c1ccc(C(=O)NCc2ccccn2)cc1)S(C)(=O)=O | -35.4%
50 | CN1C(=O)/C(=C/c2ccc(OCc3ccc(C(=O)O)cc3)c(Cl)c2)NC1=S | 20.4%
51 | Cc1ccc(CN2CCN(Cc3cc(=O)c4ccccc4[nH]3)CC2CCO)o1 (stereo not drawn) | -30.8%
52 | O=C(/C=C/c1ccco1)Nc1cc(Cl)ccc1C(=O)O | -10.3%
53 | Nc1cc2ccccc2oc1=O | 8.37%
54 | COc1ccc(CN2CCN(Cc3csc(C(C)=O)c3)CC2CCO)c(C)c1C (stereo not drawn) | -58.1%
55 | Cc1ccc(C(=O)N2CCCC(N3CCN(c4cccc(C(F)(F)F)c4)CC3)C2)s1 (stereo not drawn) | -51%
56 | COc1ccc(C(=O)Nc2ccccc2)cc1NC(=O)c1cccs1 | -74%
57 | Cc1ccc2c(c1)N(C(=O)CCC(=O)N1CCN(c3ccccn3)CC1)CCO2 | -52.2%
58 | COc1cc(S(=O)(=O)NC2CCCC2)ccc1F | 1.19%
59 | Cc1cc(C(F)F)n2ncc(C(=O)NC3CCCCCC3)c2n1 | -11.5%
60 | CC(C)CNC(=O)c1nn(Cc2ccccc2)c(=O)c2ccccc12 | -16%
61 | O=C(c1ccccc1)c1c2c(cc3sc4ccccc4[n+]13)-c1cccc3cccc-2c13.[Br-] | -76.8%
62 | O=C(CCN1C(=O)[C@@H]2Cc3ccccc3CN2C1=O)N[C@@H](Cc1ccccc1)C(=O)O | 8.75%
63 | COc1cc2cc(CN(CCc3cccc(C)c3)C(=S)NCCCN3CCOCC3)c(=O)[nH]c2cc1OC | -66.9%

Row | Structure (SMILES) | hERG current change (%, negative = inhibition) at 10uM
64 | O=C(Nc1cccc(-n2cnnn2)c1)c1ccc(Cl)cc1Cl | 4.58%
65 | CC(C)Oc1ccc(C(=O)Nc2ccc(Cl)c(S(=O)(=O)Nc3ccc(Cl)cc3)c2)cc1 | 2.46%
66 | CCN1CCN(C(=O)c2nn(-c3ccc(OC)cc3)c(=O)c3c2c2ccccc2n3C)CC1 | -4.67%
67 | O=C([O-])c1cc(=O)[nH]c2ccc(S(=O)(=O)Nc3ccc(F)cc3)cc12.[K+] | 23.5%
68 | CC(C)(C)OC(=O)N1CCC(c2c(C(=O)N3CCN(C(=O)c4ccco4)CC3)cnn2-c2cccc(Cl)c2)CC1 | -65.6%
69 | COc1ccc(C2c3c(ncn(CCCO)c3=N)Oc3ccc4ccccc4c32)cc1 (stereo not drawn) | -33.9%
70 | O=C(O)CSc1ncnc2c1sc1nc(-c3ccccc3)c3c(c12)CCC3 | 10.3%
71 | O=C(NNc1cccc(Cl)n1)C(F)(F)F | 17.2%
72 | CCN1CCN(C(c2ccccc2)c2nnnn2Cc2ccccc2)CC1.Cl (stereo not drawn) | -27.4%
73 | C=CCn1c(COc2ccccc2)nnc1SCC(=O)O | -3.46%
74 | Cc1ccc(S(=O)(=O)NCCSc2nnnn2C)cc1 | -2.53%
75 | COc1cccc(CCN2C(=O)C(=O)N([C@@H](CNCc3ccccc3)Cc3ccccc3F)C[C@@H]2C(C)(C)C)c1 | -48.5%
76 | Nc1cc(N)nc(SCC(=O)c2ccc3c(c2)NC(=O)CO3)n1 | 8.41%
77 | COCCn1c(SCCN2CCCCC2)nc2ccccc2c1=O | -78.4%
78 | COc1ccc(C(=O)N2CCN(c3ccc(NC(=O)Cc4ccccc4)cc3)CC2)cc1 | -31.8%
79 | CC(C)[C@H](NC(=O)c1ccco1)C(=O)NC12CC3CC(CC(C3)C1)C2 | -5.81%
80 | Cc1ccc(S(=O)(=O)c2cc3c(=O)n4cccc(C)c4nc3n(Cc3ccncc3)c2=N)cc1 | -40.8%
81 | Cc1ccc(/C=N/NC(=O)c2ccco2)s1 | -2.98%

Reference: PMC4336329 (PLoS ONE, 2015)
